Assay results published in PubChem BioAssay (EPA / NIEHS).
Where “and” joins values, the source holds several entries; their conditions need not be identical. Identical values can stand only once. Records with an inconclusive call do not appear. A structure can be active in one record and inactive in another. Calls of active or inactive are those of the source. How the source made its calls, unless noted: active means hit-call score of the fitted dose curve at least 0.9, where 1 is the maximum; inactive means score below 0.9.

Experiments:
CD40, CD40 (gene 958) = assay: BSK_IMphg_CD40: BioMAP Diversity Plus: IMphg Assay for CD40 Biomarker Activity (AID 2284288); conditions: primary human endothelial cells with macrophages
How it was run: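 ELISA read-out of cell-surface CD40 at 24 h in human venular endothelial cell/macrophage co-cultures. Activity fitted in the positive direction against DMSO; parallel SRB staining (560 nm) gauges overt cytotoxicity.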

[1] = read-out: TIMP metallopeptidase inhibitor 2 (TIMP2), TIMP2 (gene 7077); assay: BSK_hDFCGF_TIMP2: BioMAP Diversity Plus: hDFCGF Assay for TIMP metallopeptidase inhibitor 2 (TIMP2) Biomarker Activity (AID 2284289); conditions: primary human foreskin fibroblasts
How it was run: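 Primary human foreskin fibroblasts in the hDFCGF system, dosed for 24 h; TIMP-2 level measured by ELISA, fitted in the positive direction against DMSO; cytotoxicity checked in parallel by sulforhodamine B total protein staining.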

[2] = read-out: Interleukin-1 alpha (IL1a), IL1A (gene 3552); assay: BSK_IMphg_IL1a: BioMAP Diversity Plus: IMphg Assay for Interleukin-1 alpha (IL1a) Biomarker Activity (AID 2284290); conditions: primary human endothelial cells with macrophages
How it was run: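 IL-1α is quantified by ELISA at 24 h in the endothelial/macrophage IMphg co-culture, with gain of signal fitted relative to DMSO. Parallel SRB total-protein staining flags overt toxicity.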

[3] = read-out: E-selectin (Homo sapiens) (UniProt P16581); assay: BSK_IMphg_ESelectin: BioMAP Diversity Plus: IMphg Assay for Eselectin Biomarker Activity (AID 2284291); conditions: primary human endothelial cells with macrophages
How it was run: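 Analysed against DMSO baseline in the positive fitting direction, this endpoint is an ELISA read of E-selectin. It comes from human venular endothelial cells co-cultured with macrophages, sampled 24 h post-dose.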

[4] = BSK_IMphg_SRB: Viability Assessment in the BioMAP Diversity Plus: IMphg Assay (AID 2284292); conditions: primary human endothelial cells with macrophages;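 further: measured one day after compound addition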
How it was run: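 SRB viability endpoint: cultures of human endothelial cells plus macrophages fixed with 10% TCA, stained with 0.1% SRB, read at 560 nm 24 h post-dosing. Only gain-of-signal fitted, relative to DMSO.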

[5] = read-out: Macrophage colony-stimulating factor (MCSF), CSF1 (gene 1435); assay: BSK_IMphg_MCSF: BioMAP Diversity Plus: IMphg Assay for Macrophage colony-stimulating factor (MCSF) Biomarker Activity (AID 2284293); conditions: primary human endothelial cells with macrophages
How it was run: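 M-CSF was measured by ELISA in human venular endothelial cell/macrophage co-cultures dosed for 24 hours. Sulforhodamine B staining of parallel cultures assessed cytotoxicity; data fitted against DMSO baseline.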

[6] = read-out: Interleukin-10 (IL10), IL10 (gene 3586); assay: BSK_IMphg_IL10: BioMAP Diversity Plus: IMphg Assay for Interleukin-10 (IL10) Biomarker Activity (AID 2284294); conditions: primary human endothelial cells with macrophages
How it was run: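 IL-10 read by ELISA after 24 h chemical exposure of primary human venular endothelial cell/macrophage cocultures, with DMSO as baseline. Parallel SRB staining (560 nm) gauged overt cytotoxicity.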

[7] = BSK_IMphg_SRB.Mphg: Macrophage Viability Assessment in the BioMAP Diversity Plus: IMphg Assay (AID 2284295); conditions: primary human endothelial cells with macrophages
How it was run: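 Cytotoxicity read-out: parallel cultures fixed with 10% TCA, stained with 0.1% sulforhodamine B, read at 560 nm. System combines venular endothelium and macrophages; sampled 24 h post-dosing, fitted positively relative to DMSO control.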

[8] = read-out: Thrombomodulin, THBD (gene 7056); assay: BSK_LPS_Thrombomodulin: BioMAP Diversity Plus: LPS Assay for Thrombomodulin Biomarker Activity (AID 2284296); conditions: primary human HUVEC with PBMC
How it was run: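 Thrombomodulin on the surface of LPS-activated endothelial/PBMC co-cultures was quantified by ELISA at 24 hours post-dosing, with DMSO as baseline. Parallel SRB total-protein staining flagged overt cytotoxicity.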

CD69, CD69 (gene 969) = assay: BSK_LPS_CD69: BioMAP Diversity Plus: LPS Assay for CD69 Biomarker Activity (AID 2284303); conditions: primary human HUVEC with PBMC
How it was run: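 CD69 surface levels were read by ELISA after 24 h chemical treatment of an LPS-stimulated HUVEC plus PBMC co-culture; positive-direction fit against DMSO vehicle.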

[9] = IUF_NPC2c_oligodendrocyte_migration_120hr: Leibniz Research Institute for Environmental Medicine (IUF) 120-hour Neural Progenitor Cell Migration Assay for Oligodendrocyte Migration (NPC2c) (AID 2284297);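 further: O4-positive oligodendrocyte migration distance divided by radial glia migration distance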
How it was run: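 hNPC spheres (GW 16-19 cortex), PDL/laminin, DMEM/F12 3:1 + 1% N2, 37C. Dosing day 0–5, half feed day 3, DMSO ≤0.1%. Fixed 120 h; O4 ICC + Hoechst, HCI. Readout: mean oligodendrocyte distance from sphere edge / radial glia distance.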

[10] = IUF_NPC2a_radial_glia_migration_120hr: Leibniz Research Institute for Environmental Medicine (IUF) 120-hour Neural Progenitor Cell Migration Assay for Radial Glia Migration (NPC2a) (AID 2284298)
How it was run: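 Hoechst-stained nuclei imaged at 120 h; algorithm maps sphere core by densest nuclei, sets migration edge at density threshold, gives radial glia migration distance (um) per well vs DMSO. hNPC spheres (0.3 mm), PDL/laminin, DMEM/F12 3:1 + 1% N2.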

[11] = IUF_NPC2a_radial_glia_migration_72hr: Leibniz Research Institute for Environmental Medicine (IUF) 72-hour Neural Progenitor Cell Migration Assay for Radial Glia Migration (NPC2a) (AID 2284299)
How it was run: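 Single 0.3 mm neurospheres were plated per well in N2 differentiation medium and exposed from the start of differentiation. After 72 hours, brightfield images were taken and radial glia migration from the sphere core edge was measured manually in four directions, averaged per well.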

[12] = IUF_NPC2b_neuronal_migration_120hr: Leibniz Research Institute for Environmental Medicine (IUF) 120-hour Neural Progenitor Cell Migration Assay for Neuron Migration (NPC2b) (AID 2284300)
How it was run: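 hNPC spheres, PDL/laminin, DMEM:F12 3:1 + 1% N2, 37C/5% CO2; 7 concentrations + solvent control (DMSO ≤0.1%), 5 d exposure, half-feed day 3. Fix 120 h, TUBB3 ICC, HCI: mean neuron migration distance ÷ glia distance.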

[13] = IUF_NPC3_neuronal_differentiation_120hr: Leibniz Research Institute for Environmental Medicine (IUF) 120-hour Neuronal Differentiation Assay (NPC3) (AID 2284301)
How it was run: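 hNPC spheres, PDL/laminin, DMEM/F12 3:1 + 1% N2, 37C, 5% CO2; 7 concentrations + solvent control, 5 d exposure, half-change day 3. Fix 120 h; TUBB3/Hoechst ICC, CNN neuron calling; % neurons vs nuclei, DMSO-normalized.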

[14] = IUF_NPC4_neurite_length_120hr: Leibniz Research Institute for Environmental Medicine (IUF) 120-hour Neuronal Morphology Assay for Neurite Length (NPC4) (AID 2284302)
How it was run: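 hNPC spheres (0.3 mm, fetal brain GW 16-19) on PDL/laminin, DMEM:F12 3:1 + 1% N2, 37C 5% CO2; 7 concs + solvent control, day 0-5, half medium change d3; fix 120 h, TUBB3 ICC, mean neurite length um vs DMSO.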

[15] = IUF_NPC5_oligodendrocyte_differentiation_120hr: Leibniz Research Institute for Environmental Medicine (IUF) 120-hour Oligodendrocyte Differentiation Assay (NPC5) (AID 2284304; active means hit-call score of the fitted dose curve at least 0.9, where 1 is the maximum;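 further: primary human fetal neural progenitor spheres plated to migrate and differentiate; share of O4-positive cells among Hoechst nuclei found by CNN image analysis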)
How it was run: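 hNPC spheres, fetal cortex GW 16-19; PDL/laminin, DMEM:F12 3:1 + 1% N2, 37C/5% CO2; 7 concentrations + solvent control, 5 d exposure, half-change day 3. Readout: %O4+ of Hoechst+ nuclei in migration area, CNN classification; DMSO baseline.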

[16] = IUF_NPC4_neurite_area_120hr: Leibniz Research Institute for Environmental Medicine (IUF) 120-hour Neuronal Morphology Assay for Neurite Area (NPC4) (AID 2284305; active means hit-call score of the fitted dose curve at least 0.9, where 1 is the maximum)
How it was run: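 hNPC spheres on PDL/laminin, N2 medium, 37C/5% CO2; dosed day 0, half-medium refresh day 3; fixed 120 h; TUBB3/Hoechst ICC, high-content imaging; neurite area = mean pixels per neuron (nuclei excluded); DMSO baseline, max 0.1%.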

[17] = IUF_NPC2-5_cytotoxicity_72hr: Cytotoxicity Assessment at 72 hours in the Leibniz Research Institute for Environmental Medicine (IUF) Neural Progenitor Cell Migration and Differentiation Assay for Cytotoxicity (NPC2-5) (AID 2284306; active means hit-call score of the fitted dose curve at least 0.9, where 1 is the maximum;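 further: LDH release into supernatant measured by resorufin fluorescence marking membrane damage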)
How it was run: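 hNPC spheres (0.3 mm), PDL/laminin, DMEM/F12 3:1 + 1% N2; cpd from d0, 7 concs + SC, DMSO max 0.1%; half-medium refresh d3. Readout: supernatant LDH via resorufin fluorescence (RFU), 72 h; gain-of-signal fit.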

[18] = IUF_NPC2-5_cytotoxicity_120hr: Cytotoxicity Assessment at 120 hours in the Leibniz Research Institute for Environmental Medicine (IUF) Neural Progenitor Cell Migration and Differentiation Assay (NPC2-5) (AID 2284307; active means hit-call score of the fitted dose curve at least 0.9, where 1 is the maximum)
How it was run: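 hNPC spheres on PDL/laminin, N2 medium, 37C; 7 concs + solvent control, DMSO ≤0.1%; 5-day exposure, half medium changed day 3. LDH in supernatant at 120 h, resazurin→resorufin fluorescence, gain-of-signal.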

Measured: AC50

Sequence of E-selectin (Homo sapiens) (P16581 whole entry, looked up): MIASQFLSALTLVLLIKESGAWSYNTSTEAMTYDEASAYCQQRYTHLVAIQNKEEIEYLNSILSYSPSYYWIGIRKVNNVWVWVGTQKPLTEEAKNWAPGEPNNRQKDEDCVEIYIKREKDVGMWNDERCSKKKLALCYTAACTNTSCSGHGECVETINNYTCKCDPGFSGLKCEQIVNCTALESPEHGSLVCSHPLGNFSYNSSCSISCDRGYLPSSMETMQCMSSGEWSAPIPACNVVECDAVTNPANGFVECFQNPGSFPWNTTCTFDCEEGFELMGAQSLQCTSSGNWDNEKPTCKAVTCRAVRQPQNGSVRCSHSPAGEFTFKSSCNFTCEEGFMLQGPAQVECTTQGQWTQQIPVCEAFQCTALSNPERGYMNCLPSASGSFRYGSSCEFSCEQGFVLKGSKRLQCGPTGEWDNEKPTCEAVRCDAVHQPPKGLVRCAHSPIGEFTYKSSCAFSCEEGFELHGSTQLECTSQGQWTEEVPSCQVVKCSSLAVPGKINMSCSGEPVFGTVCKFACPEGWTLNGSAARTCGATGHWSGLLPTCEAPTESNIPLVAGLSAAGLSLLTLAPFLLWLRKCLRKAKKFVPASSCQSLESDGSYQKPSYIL

OCCC(F)(F)C(F)(F)C(F)(F)C(F)(F)C(F)(F)C(F)(F)C(F)(F)C(F)(F)F
inactive: [2] | [5] | [8]
active: CD40, CD40 (gene 958) 46.1 µM and 45.6 µM | [1] 5.95 µM and 16.2 µM | [2] 39.6 µM | [3] 47.2 µM and 49.9 µM | [4] 50.5 µM and 49.1 µM | [5] 30 µM | [6] 39 µM and 32.8 µM | [7] 46.7 µM and 47.4 µM | [8] 347 nM | CD69, CD69 (gene 969) 30 µM and 2.1 µM

FC(F)(I)C(F)(F)C(F)(F)C(F)(F)C(F)(F)C(F)(F)I
inactive: CD40, CD40 (gene 958) | [1] | [2] | [8] | CD69, CD69 (gene 969)
active: [1] 5.93 µM and 5.41 µM and 5.49 µM | [2] 30 µM and 22.7 µM and 39.1 µM | [3] 46.1 µM [middle of 5 runs] | [4] 43.5 µM [middle of 5 runs] | [5] 44.4 µM [middle of 5 runs] | [6] 33.9 µM [middle of 5 runs] | [7] 12.6 µM [middle of 5 runs] | [8] 14.6 µM and 23.5 µM | CD69, CD69 (gene 969) 4.49 µM and 40.5 µM and 53.2 µM

CN1CCC[C@H]1c1cccnc1
inactive: [9] | [10] | [11] | [12] | [13] | [14] | [15] | [16] | [17] | [18]

CC1=C(/C=C/C(C)=C/C=C/C(C)=C/C(=O)O)C(C)(C)CCC1
inactive: [9] | [11] | [12] | [13] | [14] | [15] | [16] | [17] | [18]
active: [10] 1.74 µM

OCCC(F)(F)C(F)(F)C(F)(F)C(F)(F)C(F)(F)C(F)(F)F
active: [1] 52.5 µM and 47 µM | [3] 55.2 µM | [7] 39.8 µM
inactive: CD40, CD40 (gene 958) | [2] | [3] | [4] | [5] | [6] | [7] | [8] | CD69, CD69 (gene 969)

NCC(F)(F)C(F)(F)C(F)(F)C(F)(F)C(F)(F)C(F)(F)C(F)(F)F
active: CD40, CD40 (gene 958) 24 µM | [7] 0.22 µM
inactive: CD40, CD40 (gene 958) | [1] | [2] | [3] | [4] | [5] | [6] | [7] | [8] | CD69, CD69 (gene 969)

C=C(C)C(=O)OCCC(F)(F)C(F)(F)C(F)(F)C(F)(F)C(F)(F)C(F)(F)F
inactive: CD40, CD40 (gene 958) | [1] | [2] | [3] | [4] | [5] | [6] | [7] | [8] | CD69, CD69 (gene 969)

C[C@@H]1C[C@H]2[C@@H]3CCC4=CC(=O)C=C[C@]4(C)[C@@]3(F)[C@@H](O)C[C@]2(C)[C@@]1(O)C(=O)COP(=O)(O)O
active: CD40, CD40 (gene 958) 13.3 µM | [1] 966 nM | [2] 3.58 µM | [3] 580 nM and 1.5 µM | [6] 954 nM and 1.38 µM | [7] 4.66 µM
inactive: CD40, CD40 (gene 958) | [1] | [2] | [4] | [5] | [7] | [8] | CD69, CD69 (gene 969)

CC#C[C@]1(O)CC[C@H]2[C@@H]3CCC4=CC(=O)CCC4=C3[C@@H](c3ccc(N(C)C)cc3)C[C@@]21C
inactive: [9] | [10] | [11] | [12] | [13] | [14] | [15] | [16] | [17] | [18]
